Experimental data taken from PubChem BioAssay.

assay: change in splice reporter luminescence, either direction, cell-based, HEK293, spliceosome inhibition project, primary screen (AID 1101); details: HEK293 splicing luciferase reporter, 24 h, higher = more signal, called active from +8 up or from −8 down;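 note: HEK293 cells carrying a splicing-competent luciferase reporter gene; test concentration not given here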

z-score, inactive:
Cc1ccccc1C(O)C1C=CC2C(=O)N(C)C(=O)C2N1Nc1ccccc1 (stereo unspecified) 0.0737
COc1cc(CO)ccc1OC(C)=O -0.749
CC(=CC1CCCCC1)[C@@H](NC(=O)c1ccc(C(F)(F)F)cc1)c1ccc(-c2ccccc2)cc1 -0.423
COc1ccc([Si](C)(C)[C@H]2[C@H](CCn3cc([C@H](O)c4ccccc4)nn3)O[C@@]3(C(=O)N(Cc4cccc(N5CCC5=O)c4)c4ccccc43)[C@@H]2C)cc1 -1.4
CCCC[C@H]1OB(O)C[C@H]2C1=C(C)C[C@H]1C(=O)N(Cc3ccccc3)C(=O)[C@H]12 0.0984
CC(C)NC(=O)[C@@H]1c2ccccc2C(=O)N(Cc2ccccc2)[C@H]1c1ccc(CO)cc1 0.00875
[N-]=[N+]=NCc1ccccc1C[C@]1(C(=O)NCC(O)CO)N=C(c2ccc(OCCCO)cc2)O[C@H]1c1ccccc1N=[N+]=[N-] (stereo partly specified) -1.58
C=CCC(OC(C)=O)[C@@H]1[C@@H](N(Cc2ccc(-c3ccccc3)cc2)C(=O)Cc2ccc(F)cc2)c2cc(OCCCO)ccc2N1C(=O)c1ccc2ccccc2n1 (stereo partly specified) -0.457
CO[C@H]1O[C@H](CO)[C@@H](OC(=O)Nc2ccc(Oc3ccccc3)cc2)[C@H](OC(=O)Nc2ccccc2)[C@H]1OC(=O)Nc1ccccc1 0.511
CC(C)C(O)C1C=CC2C(=O)N(c3ccccc3)C(=O)C2N1Nc1ccc(C#N)cc1 (stereo unspecified) 0.251
CC(C)c1ccc(NN2C(C(O)c3c(F)cccc3Cl)C=CC3C(=O)N(c4ccccc4)C(=O)C32)cc1 (stereo unspecified) -1.11
O=C(NCc1ccccc1)[C@]1(CCS(=O)(=O)c2ccccc2)N=C(c2ccc(OCCCO)cc2)O[C@@H]1c1ccccc1 0.637
COc1ccc([Si](C)(C)[C@H]2[C@H](CCn3cc(CCO)nn3)O[C@@]3(C(=O)N(Cc4ccc(N5CCOC5=O)cc4)c4ccccc43)[C@@H]2C)cc1 -0.188
COCCOC(=O)N1C(=O)[C@@]2(c3cc(C#CC4=CCCCC4)ccc31)[C@H](C(=O)N1CCc3cc(OC)c(OC)cc3C1)[C@H]1C(=O)O[C@H](c3ccccc3)[C@H](c3ccccc3)N1[C@@H]2c1ccccc1OCCO -0.176
Cc1ccccc1C(O)C1C=CC2C(=O)N(C)C(=O)C2N1N1CCCCC1 (stereo unspecified) 1.28
CCCCC(O)C1C=CC2C(=O)N(C3CCCCC3)C(=O)C2N1Nc1ccc(OC)cc1 (stereo unspecified) -0.221
O=C(CCN1CCOCC1)c1cccc(O)c1 0.964
C=C(COC)C(=O)CC[C@@H](OC(=O)c1cccnc1)c1ccc(CO)o1 1.86
O=C1c2ccccc2[C@@]2(Cc3ccccc3N(Cc3ccccc3)C2=O)[C@H](c2ccc(CO)cc2)N1C1CCCCC1 -0.322
Cc1ccc(S[C@]2(C(=O)NC3CC3)CC(=O)N(C3CCCCC3)[C@@H]2c2ccc(CO)cc2I)cc1 -0.575
CCOC(=O)C[C@H]1[C@H](OC(=O)c2ccccc2-c2ccccc2)[C@@H](NC(=O)c2ccc3ccccc3c2)c2cc(OCCCO)ccc2N1C(=O)c1ccc2ccccc2n1 0.411
C[C@H]1NC(=O)[C@H](Cc2ccccc2)NC(=O)[C@@]23C(=O)N[C@@H](Cc4ccccc4)C2[C@H](C)[C@@]2(C)O[C@H]2C3/C=C/C/C=C\CNC1=O (stereo partly specified) 0.587
COC(=O)C(CC#Cc1ccc2c(c1)[C@]1(C(=O)N2)[C@H](C(=O)NC[C@H](O)c2ccccc2)[C@H]2C(=O)O[C@H](c3ccccc3)[C@H](c3ccccc3)N2[C@@H]1c1ccc(OCCO)cc1)C(=O)OC 0.0839
COC(=O)[C@]1(Cc2ccccc2N=[N+]=[N-])N=C(c2ccc(OCCCO)cc2)O[C@@H]1c1ccccc1N=[N+]=[N-] -0.71
COCCOC(=O)N1C(=O)[C@@]2(c3cc(C#CCCO)ccc31)[C@H](C(=O)NC[C@H](O)c1ccccc1)[C@H]1C(=O)O[C@H](c3ccccc3)[C@H](c3ccccc3)N1[C@@H]2c1ccc(O)cc1 -0.267
C=CCC(OC(C)=O)[C@@H]1[C@@H](N(Cc2cccc3ccccc23)C(=O)c2cccc3ccccc23)c2cc(OCCCO)ccc2N1C(=O)c1ccc2ccccc2n1 (stereo partly specified) -0.202
